# Source: the supplement of paper PMC12669032
# A number with no mark means an inactive call.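 How the source made its calls: active = AUC reduced over 20% with Padj below 0.05 in at least 2 of 3 replicates; inactive = otherwise.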
# Tested on: Parabacteroides merdae
# Test: growth AUC relative to DMSO control (median of replicates) (fraction); higher = more growth (less inhibition), active = hit call of the paper
# Conditions: 20 µM; 24 h
# How it was run: (§1)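 Gut bacteria were grown singly in mGAM at 37 °C without oxygen, from OD600 0.05, alongside 20 µM compound in 1% DMSO, and OD600 was read each hour for 24 h. Area under the growth curve was normalised to the median of solvent-only wells per plate, or to row and column medians on the industrial chemical plate. The minimum OD was set to 0 beforehand, and the reported value is the median of three biological replicates grown on separate days.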
row,SMILES,growth AUC
1,COP(=S)(OC)Oc1ccc(S(N)(=O)=O)cc1,1.01
2,CCCCOC(=O)[C@@H](C)Oc1ccc(Oc2ccc(C#N)cc2F)cc1,0.971
3,CCC(C)(C)c1ccc(O)cc1,1.01
4,CCCCCCCCCc1ccc(O)cc1,0.971
5,CC(C)OC(=O)Nc1ccccc1,1
6,CCCCc1c(C)nc(NCC)nc1OS(=O)(=O)N(C)C,0.906
7,CCOP(=S)(OCC)Oc1cc(-c2ccccc2)on1,1
8,C=CC(N)=O,0.993
9,CC(C)C(C(=O)OC(C#N)c1cccc(Oc2ccccc2)c1)c1ccc(OC(F)F)cc1 (stereo not drawn),0.971
10,Oc1ccccc1-c1ccccc1,1.04
11,FC(F)C(F)(F)OCC(Cn1cncn1)c1ccc(Cl)cc1Cl (stereo not drawn),0.932
12,Nc1ccc(Cc2ccc(N)c(Cl)c2)cc1Cl,1
13,Nc1cccc(Cl)c1Cl,0.998
14,COC(=O)NS(=O)(=O)c1ccc(N)cc1,0.774 (active)
15,CC(C)=CC1C(C(=O)OCc2cccc(Oc3ccccc3)c2)C1(C)C (mixture of isomers),0.956
16,COP(=S)(OC)SCC(=O)N(c1ccc(Cl)cc1)C(C)C,0.924
17,CC(=O)O.CC(=O)O.CC(=O)O.NC(N)=NCCCCCCCCNCCCCCCCCN=C(N)N,0.025 (active)
18,N#Cc1c(Cl)c(Cl)c(Cl)c(C#N)c1Cl,0.823
19,CCOP(=O)(NC(C)C)Oc1ccc(SC)c(C)c1 (stereo not drawn),0.966
20,[CH3][Hg][Cl],0.892

row,SMILES,growth AUC
1,ClC1=C(Cl)C2(Cl)C3COCC3C1(Cl)C2(Cl)Cl (stereo not drawn),1.02
2,c1cc2c3c(cccc3c1)CC2,0.995
3,CO/N=C(/C(=O)OC)c1ccccc1COc1ccccc1C,0.927
4,O=C(Nc1ccc(F)cc1F)c1cccnc1Oc1cccc(C(F)(F)F)c1,0.971
5,ClC1=C(Cl)[C@]2(Cl)[C@@H]3[C@@H]4C[C@@H]([C@H]5O[C@@H]45)[C@@H]3[C@@]1(Cl)C2(Cl)Cl,0.932
6,CC1(C)CCC(Cc2ccc(Cl)cc2)C1(O)Cn1cncn1 (stereo not drawn),0.918
7,CC(C)(C)C(O)C(Cc1ccc(Cl)cc1Cl)n1cncn1 (mixture of isomers),0.889
8,CC1(C)C(C=C(Cl)Cl)C1C(=O)OCc1cccc(Oc2ccccc2)c1 (mixture of isomers),0.951
9,O=[N+]([O-])C(Br)(CO)CO,0.998
10,COc1cc(OC)nc(NC(=O)NS(=O)(=O)c2ncccc2C(=O)N(C)C)n1,0.988
11,COC(=O)c1ccccc1S(=O)(=O)NC(=O)Nc1nc(C)cc(C)n1,0.987
12,CCS(=O)(=O)c1nc2ccccn2c1S(=O)(=O)NC(=O)Nc1nc(OC)cc(OC)n1,1.02
13,COc1cc(OC)nc(NC(=O)NS(=O)(=O)c2cc(NC=O)ccc2C(=O)N(C)C)n1,0.951
14,O=C(Nc1ccccc1)Nc1cnns1,0.955
15,CCSCCSP(=S)(OC)OC,0.988
16,Clc1cc(Cl)c(Cl)cc1Cl,0.998
17,COP(=S)(OC)Oc1cc(Cl)c(Br)cc1Cl,0.917
18,CC(C)C1(C)N=C(c2ncccc2C(=O)O)NC1=O (stereo not drawn),0.997
19,O=c1oc2ccccc2c(O)c1C1CCCc2ccccc21 (stereo not drawn),0.994

# Tested on: Roseburia intestinalis
# Test: as above
# Conditions: 20 µM; 24 h
# How it was run: as §1
row,SMILES,growth AUC
1,COP(=S)(OC)Oc1ccc(S(N)(=O)=O)cc1,1.03
2,CCCCOC(=O)[C@@H](C)Oc1ccc(Oc2ccc(C#N)cc2F)cc1,0.997
3,CCC(C)(C)c1ccc(O)cc1,0.995
4,CCCCCCCCCc1ccc(O)cc1,0.897
5,CC(C)OC(=O)Nc1ccccc1,1.06
6,CCCCc1c(C)nc(NCC)nc1OS(=O)(=O)N(C)C,1.03
7,CCOP(=S)(OCC)Oc1cc(-c2ccccc2)on1,0.993
8,C=CC(N)=O,1.01
9,CC(C)C(C(=O)OC(C#N)c1cccc(Oc2ccccc2)c1)c1ccc(OC(F)F)cc1 (stereo not drawn),0.977
10,Oc1ccccc1-c1ccccc1,0.939
11,FC(F)C(F)(F)OCC(Cn1cncn1)c1ccc(Cl)cc1Cl (stereo not drawn),0.956
12,Nc1ccc(Cc2ccc(N)c(Cl)c2)cc1Cl,1.1
13,Nc1cccc(Cl)c1Cl,1.02
14,COC(=O)NS(=O)(=O)c1ccc(N)cc1,0.929
15,CC(C)=CC1C(C(=O)OCc2cccc(Oc3ccccc3)c2)C1(C)C (mixture of isomers),0.908
16,COP(=S)(OC)SCC(=O)N(c1ccc(Cl)cc1)C(C)C,1.03
17,CC(=O)O.CC(=O)O.CC(=O)O.NC(N)=NCCCCCCCCNCCCCCCCCN=C(N)N,0.029 (active)
18,N#Cc1c(Cl)c(Cl)c(Cl)c(C#N)c1Cl,0.939
19,CCOP(=O)(NC(C)C)Oc1ccc(SC)c(C)c1 (stereo not drawn),1.02
20,[CH3][Hg][Cl],1.05

row,SMILES,growth AUC
1,ClC1=C(Cl)C2(Cl)C3COCC3C1(Cl)C2(Cl)Cl (stereo not drawn),1.08
2,c1cc2c3c(cccc3c1)CC2,0.998
3,CO/N=C(/C(=O)OC)c1ccccc1COc1ccccc1C,0.97
4,O=C(Nc1ccc(F)cc1F)c1cccnc1Oc1cccc(C(F)(F)F)c1,0.933
5,ClC1=C(Cl)[C@]2(Cl)[C@@H]3[C@@H]4C[C@@H]([C@H]5O[C@@H]45)[C@@H]3[C@@]1(Cl)C2(Cl)Cl,1
6,CC1(C)CCC(Cc2ccc(Cl)cc2)C1(O)Cn1cncn1 (stereo not drawn),0.943
7,CC(C)(C)C(O)C(Cc1ccc(Cl)cc1Cl)n1cncn1 (mixture of isomers),0.918
8,CC1(C)C(C=C(Cl)Cl)C1C(=O)OCc1cccc(Oc2ccccc2)c1 (mixture of isomers),0.921
9,O=[N+]([O-])C(Br)(CO)CO,0.964
10,COc1cc(OC)nc(NC(=O)NS(=O)(=O)c2ncccc2C(=O)N(C)C)n1,1.01
11,COC(=O)c1ccccc1S(=O)(=O)NC(=O)Nc1nc(C)cc(C)n1,0.944
12,CCS(=O)(=O)c1nc2ccccn2c1S(=O)(=O)NC(=O)Nc1nc(OC)cc(OC)n1,1.01
13,COc1cc(OC)nc(NC(=O)NS(=O)(=O)c2cc(NC=O)ccc2C(=O)N(C)C)n1,1.04
14,O=C(Nc1ccccc1)Nc1cnns1,0.918
15,CCSCCSP(=S)(OC)OC,1.03
16,Clc1cc(Cl)c(Cl)cc1Cl,0.962
17,COP(=S)(OC)Oc1cc(Cl)c(Br)cc1Cl,1.03
18,CC(C)C1(C)N=C(c2ncccc2C(=O)O)NC1=O (stereo not drawn),0.97
19,O=c1oc2ccccc2c(O)c1C1CCCc2ccccc21 (stereo not drawn),1
